Measurements: PubChem BioAssay (NCATS)
Results filed as inconclusive are left out. Where a call stands in place of a potency, no number is given. The source made the active and inactive calls. Unless noted, calls follow the shape of the dose curve; as a rule, active = well fitted curve in the direction sought with a large enough effect; inconclusive = small, poorly fitted or top-dose-only effect, or another doubt; inactive = no such curve, though single readings can be large; an effect the other way counts as inactive or inconclusive.

What was measured:
[1] = target: Cytochrome P450 1A2 (Homo sapiens) (UniProt P05177); assay: p450-cyp1a2 (AID 410; calls by dose curve)
Chain of Cytochrome P450 1A2 (Homo sapiens) (P05177 whole entry, looked up): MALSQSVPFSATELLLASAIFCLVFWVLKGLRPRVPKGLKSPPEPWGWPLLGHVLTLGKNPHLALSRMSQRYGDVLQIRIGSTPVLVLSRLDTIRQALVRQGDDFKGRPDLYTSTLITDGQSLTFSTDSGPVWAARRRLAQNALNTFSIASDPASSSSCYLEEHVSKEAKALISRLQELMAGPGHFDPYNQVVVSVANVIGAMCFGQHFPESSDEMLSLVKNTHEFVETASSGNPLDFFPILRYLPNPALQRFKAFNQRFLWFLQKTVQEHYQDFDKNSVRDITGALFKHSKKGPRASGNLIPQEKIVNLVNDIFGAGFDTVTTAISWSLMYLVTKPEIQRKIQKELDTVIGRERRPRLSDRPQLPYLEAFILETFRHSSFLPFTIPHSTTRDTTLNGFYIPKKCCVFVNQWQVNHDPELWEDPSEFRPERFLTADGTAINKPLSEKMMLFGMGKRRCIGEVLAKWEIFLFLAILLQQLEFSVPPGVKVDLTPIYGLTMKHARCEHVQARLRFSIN
Outline: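 20nM CYP1A2 with 100uM Luciferin-ME (at Km) in 100mM KPO4; compound preincubated 10 min, NADPH regeneration added, 60 min at room temperature. Luciferin quantified by luminescence after detection reagent; normalized to 57 uM furafylline.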

[2] = target: Glucocorticoid receptor (Homo sapiens) (UniProt P04150); assay: GR-GFP Redistribution (AID 450;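 active = compounds whose dose series gives a full or clear partial fitted curve of increased nuclear translocation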; also: potency is read from the fitted curve at half-maximal effect); settings: U2OS GR-GFP nuclear translocation, laser cytometry, 2 h
Chain of Glucocorticoid receptor (Homo sapiens) (P04150 whole entry, looked up, the tested form may be a part): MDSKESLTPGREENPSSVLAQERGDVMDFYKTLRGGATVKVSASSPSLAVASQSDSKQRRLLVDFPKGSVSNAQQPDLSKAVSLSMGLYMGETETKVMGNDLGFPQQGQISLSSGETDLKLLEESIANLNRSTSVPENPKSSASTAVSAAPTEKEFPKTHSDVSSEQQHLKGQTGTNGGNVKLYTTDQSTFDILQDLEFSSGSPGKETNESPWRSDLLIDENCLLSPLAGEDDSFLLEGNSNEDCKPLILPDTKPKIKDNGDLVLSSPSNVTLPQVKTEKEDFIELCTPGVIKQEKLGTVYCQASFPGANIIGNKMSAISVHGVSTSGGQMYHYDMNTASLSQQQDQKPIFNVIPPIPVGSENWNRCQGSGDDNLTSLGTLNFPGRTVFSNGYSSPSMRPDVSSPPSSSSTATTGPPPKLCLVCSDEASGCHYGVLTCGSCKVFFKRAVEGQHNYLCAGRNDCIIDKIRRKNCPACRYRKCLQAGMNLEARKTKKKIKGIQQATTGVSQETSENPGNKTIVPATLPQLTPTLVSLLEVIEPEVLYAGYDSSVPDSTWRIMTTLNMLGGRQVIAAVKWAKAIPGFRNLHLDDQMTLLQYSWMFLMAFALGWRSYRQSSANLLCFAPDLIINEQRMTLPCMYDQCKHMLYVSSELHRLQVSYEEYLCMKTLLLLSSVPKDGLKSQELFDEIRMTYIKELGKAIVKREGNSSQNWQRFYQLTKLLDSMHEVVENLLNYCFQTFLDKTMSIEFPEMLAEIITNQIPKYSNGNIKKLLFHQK

[3] = target: Glucocorticoid receptor (Homo sapiens) (UniProt P04150); assay: GR-EFC Redistribution (AID 451; calls by dose curve; also: potency is read from the fitted curve at half-maximal effect); settings: CHO-K1 GR-EFC translocation, beta-gal luminescence, 2 h
Outline: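 CHO-K1 cells expressing nuclear EA and GR-ED fragments of b-gal; compounds titrated up to 46 uM final, 2 h at 37 C. GR nuclear translocation read as complemented b-gal luminescence after 1 h RT detection.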

[4] = target: Mitogen-activated protein kinase 10 (Mus musculus) (UniProt Q61831); assay: JNK3 AlphaScreen Assay (AID 530; active = well fitted curve in either direction with a large enough effect, not every such curve was filed as active;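 also: kinase came from lysate of stimulated human HepG2 cells; signal reports phosphorylation of biotinylated GST-cJun 1-79 at Ser73 with 10 µM ATP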)
Outline: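 Pre-activated (IL-1β/TNFα) JNK3 in HepG2 lysates phosphorylates biotin-GST-cJun(1-79), 10 uM ATP; anti-phospho-cJun(Ser73) AlphaScreen read at room temperature, pH 7.6 Tris buffer. Compounds pre-incubated 15 min as titrations.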

[5] = target: 3',5'-cyclic-AMP phosphodiesterase 4B (Homo sapiens) (UniProt Q07343); assay: qHTS Assay for Inhibitors of PDE-IV (AID 607; active = well fitted activation curve with a large enough effect in the main read-out, with a control signal flat, not every such curve was filed as active)
Outline: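 Live HEK293 cells with a modified cyclic nucleotide-gated (CNG) channel report intracellular cAMP via membrane-potential dye fluorescence (ex 535/em 590 nm). Endogenous PDE-IV was targeted. Compounds were tested at up to 22.9 uM final; RO 20-1724 100 uM served as control.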

[6] = target: Cytochrome P450 2C19 (Homo sapiens) (UniProt P33261); assay: qHTS Assay for Inhibitors and Substrates of Cytochrome P450 2C19 (AID 899); also: nearly all actives have a fitted effect of over 60% in size; also: potency is read from the fitted curve at half-maximal effect
Outline: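 Luminescent read-out of luciferin formed from Luciferin-H EGE (10uM, equal to KM). Enzyme 5nM in 50mM KPO4; compound added, 10 min at 37C, then NADPH regenerating system for 60 min at 37C. Full inhibition defined by 57uM ketoconazole.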

[7] = qHTS Assay for Lipid Storage Modulators (AID 1519; calls by dose curve); settings: Drosophila S3 cells, BODIPY lipid droplet/cell ratio, laser cytometry, cells loaded with oleic acid; for activity change, negative = inhibition: at 57.5 µM (top of the series)
Outline: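 Cells seeded at 5,000 per well were treated with compounds over a concentration series and loaded with oleic acid (400 uM, as added). Lipid droplet fluorescence (488 nm excitation, 500-530 nm channel) was read by laser-scanning cytometry and normalized to 20 uM Triacsin C.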

[8] = target: Ubiquitin carboxyl-terminal hydrolase 1 (Homo sapiens) (UniProt O94782); assay: Inhibitors of USP1/UAF1: Pilot qHTS (AID 504865);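 also: rhodamine fluorescence freed from ubiquitin-rhodamine substrate followed over time; top concentration of the series differs between compounds; nearly all actives have a fitted effect of over 35% in size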
Chain of Ubiquitin carboxyl-terminal hydrolase 1 (Homo sapiens) (O94782 whole entry, looked up): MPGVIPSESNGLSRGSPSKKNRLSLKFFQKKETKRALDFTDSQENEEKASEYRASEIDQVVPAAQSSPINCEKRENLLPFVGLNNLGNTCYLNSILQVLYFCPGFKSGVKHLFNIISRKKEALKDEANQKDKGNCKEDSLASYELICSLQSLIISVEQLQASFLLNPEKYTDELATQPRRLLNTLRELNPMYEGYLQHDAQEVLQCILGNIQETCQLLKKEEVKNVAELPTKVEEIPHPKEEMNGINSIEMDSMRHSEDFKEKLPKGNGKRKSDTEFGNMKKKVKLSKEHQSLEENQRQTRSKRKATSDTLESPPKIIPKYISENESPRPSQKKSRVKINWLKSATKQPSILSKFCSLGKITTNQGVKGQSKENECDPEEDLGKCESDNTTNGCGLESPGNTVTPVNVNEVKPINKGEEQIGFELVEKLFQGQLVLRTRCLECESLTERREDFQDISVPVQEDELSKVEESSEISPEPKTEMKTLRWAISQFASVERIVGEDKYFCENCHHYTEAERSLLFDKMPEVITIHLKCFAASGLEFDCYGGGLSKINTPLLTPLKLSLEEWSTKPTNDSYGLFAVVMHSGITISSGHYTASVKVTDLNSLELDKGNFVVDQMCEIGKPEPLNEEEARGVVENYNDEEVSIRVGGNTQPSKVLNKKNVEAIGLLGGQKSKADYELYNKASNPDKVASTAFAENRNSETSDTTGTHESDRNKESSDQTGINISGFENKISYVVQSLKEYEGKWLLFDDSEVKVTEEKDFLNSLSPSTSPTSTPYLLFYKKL
Outline: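 USP1/UAF1 complex at 1 nM preincubated 15 min at room temperature with compound, then Ub-Rho substrate added at 150 nM final. Fluorescence (480/540 nm) read kinetically in 50 mM HEPES pH 7.8, 0.5 mM EDTA, 1 mM TCEP, 0.1 mg/ml BSA, 0.01% Tween-20.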

[9] = target: DNA dC->dU-editing enzyme APOBEC-3G (Homo sapiens) (UniProt Q9HC16); assay: qHTS for inhibitors of Vif-A3G interactions: Validation (AID 588379)
Chain of DNA dC->dU-editing enzyme APOBEC-3G (Homo sapiens) (Q9HC16 whole entry, looked up): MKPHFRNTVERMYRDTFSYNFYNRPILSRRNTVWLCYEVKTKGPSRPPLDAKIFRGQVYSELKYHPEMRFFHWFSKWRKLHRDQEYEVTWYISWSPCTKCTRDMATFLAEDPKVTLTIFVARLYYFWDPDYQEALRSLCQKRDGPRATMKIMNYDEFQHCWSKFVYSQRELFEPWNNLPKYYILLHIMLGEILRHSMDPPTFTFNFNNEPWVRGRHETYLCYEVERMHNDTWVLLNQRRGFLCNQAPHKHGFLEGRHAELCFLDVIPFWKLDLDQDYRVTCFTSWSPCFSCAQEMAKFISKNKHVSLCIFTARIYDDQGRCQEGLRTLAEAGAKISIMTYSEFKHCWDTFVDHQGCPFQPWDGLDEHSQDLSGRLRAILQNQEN
Outline: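 HeLa cells stably expressing Vif and A3G-eYFP, 700 cells/well, incubated overnight at 37 deg C, then exposed to compound overnight at 37 deg C. Inhibition of Vif-mediated degradation read as increased yellow fluorescence (Ex 488/Em 500-530) by laser-scanning cytometry.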

[10] = system: Zika virus NS2B-NS3 protease; assay: Primary screen GU AMC qHTS for Zika virus inhibitors (AID 1347154); also: nearly all actives have a fitted effect of over 70% in size
Outline: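 Unlinked Zika NS2B hydrophilic domain–NS3 protease complex at 25 nM in 10 mM Tris-HCl pH 8.0, 0.01% Tween 20, with an AMC peptide substrate. Fluorescence change (340/450 nm) over 15 min at room temperature, normalized to controls, fitted to 4-parameter Hill.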

[11] = target: Rap guanine nucleotide exchange factor 3 (Homo sapiens) (UniProt O95398); assay: Confirmatory qHTS for antagonist of cAMP-regulated guanine nucleotide exchange factor 3 (EPAC1) (AID 1645880); also: nearly all actives have a fitted effect of over 55% in size
Chain of Rap guanine nucleotide exchange factor 3 (Homo sapiens) (O95398 whole entry, looked up): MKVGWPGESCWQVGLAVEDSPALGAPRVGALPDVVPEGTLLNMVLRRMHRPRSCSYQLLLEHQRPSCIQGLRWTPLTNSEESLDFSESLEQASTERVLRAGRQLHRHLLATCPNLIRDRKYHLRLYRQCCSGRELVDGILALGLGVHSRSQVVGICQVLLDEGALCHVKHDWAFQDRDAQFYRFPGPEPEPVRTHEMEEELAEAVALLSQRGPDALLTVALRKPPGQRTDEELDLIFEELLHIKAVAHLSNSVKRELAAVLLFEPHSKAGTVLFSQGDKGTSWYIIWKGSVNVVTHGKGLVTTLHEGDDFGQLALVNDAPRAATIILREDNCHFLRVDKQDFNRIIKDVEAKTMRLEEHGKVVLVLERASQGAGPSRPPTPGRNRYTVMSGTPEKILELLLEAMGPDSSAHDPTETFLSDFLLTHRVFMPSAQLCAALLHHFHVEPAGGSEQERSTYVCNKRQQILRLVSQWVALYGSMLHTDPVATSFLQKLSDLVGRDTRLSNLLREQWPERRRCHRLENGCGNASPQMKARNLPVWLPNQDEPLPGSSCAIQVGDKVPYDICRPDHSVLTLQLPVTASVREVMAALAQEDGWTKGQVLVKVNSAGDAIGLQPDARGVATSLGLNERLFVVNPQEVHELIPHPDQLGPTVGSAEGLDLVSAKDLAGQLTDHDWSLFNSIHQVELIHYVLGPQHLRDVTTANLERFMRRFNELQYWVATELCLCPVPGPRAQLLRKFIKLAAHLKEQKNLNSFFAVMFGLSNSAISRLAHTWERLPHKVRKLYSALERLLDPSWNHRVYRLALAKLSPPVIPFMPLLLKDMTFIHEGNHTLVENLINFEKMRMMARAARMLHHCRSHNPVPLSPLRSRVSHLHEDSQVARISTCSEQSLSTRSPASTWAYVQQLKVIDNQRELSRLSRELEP
Outline: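 Nucleotide exchange uses 100 nM EPAC1, 250 nM RAP1B-BODIPY-GDP and 50 uM GDP, with compounds in a concentration-titration series. After 5 min at room temperature, fluorescence (480 nm ex/540 nm em) is read every 5 min for 30 min. Data are normalized to control ATA and DMSO.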

[12] = target: Rap guanine nucleotide exchange factor 3 (Homo sapiens) (UniProt O95398); assay: Confirmatory qHTS for agonist of cAMP-regulated guanine nucleotide exchange factor 3 (EPAC1) (AID 1645881);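 also: EPAC1 catalysed release of BODIPY-GDP from Rap1B seen as fluorescence loss; nearly all actives have a fitted effect of over 75% in size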
[13] = target: Rap guanine nucleotide exchange factor 4 (Homo sapiens) (UniProt Q8WZA2); assay: Confirmatory qHTS for agonist of cAMP-regulated guanine nucleotide exchange factor 4 (EPAC2) (AID 1645884);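 also: nucleotide exchange releases bodipy-GDP from Rap1 and this lowers its fluorescence; nearly all actives have a fitted effect of over 65% in size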
Chain of Rap guanine nucleotide exchange factor 4 (Homo sapiens) (Q8WZA2 whole entry, looked up): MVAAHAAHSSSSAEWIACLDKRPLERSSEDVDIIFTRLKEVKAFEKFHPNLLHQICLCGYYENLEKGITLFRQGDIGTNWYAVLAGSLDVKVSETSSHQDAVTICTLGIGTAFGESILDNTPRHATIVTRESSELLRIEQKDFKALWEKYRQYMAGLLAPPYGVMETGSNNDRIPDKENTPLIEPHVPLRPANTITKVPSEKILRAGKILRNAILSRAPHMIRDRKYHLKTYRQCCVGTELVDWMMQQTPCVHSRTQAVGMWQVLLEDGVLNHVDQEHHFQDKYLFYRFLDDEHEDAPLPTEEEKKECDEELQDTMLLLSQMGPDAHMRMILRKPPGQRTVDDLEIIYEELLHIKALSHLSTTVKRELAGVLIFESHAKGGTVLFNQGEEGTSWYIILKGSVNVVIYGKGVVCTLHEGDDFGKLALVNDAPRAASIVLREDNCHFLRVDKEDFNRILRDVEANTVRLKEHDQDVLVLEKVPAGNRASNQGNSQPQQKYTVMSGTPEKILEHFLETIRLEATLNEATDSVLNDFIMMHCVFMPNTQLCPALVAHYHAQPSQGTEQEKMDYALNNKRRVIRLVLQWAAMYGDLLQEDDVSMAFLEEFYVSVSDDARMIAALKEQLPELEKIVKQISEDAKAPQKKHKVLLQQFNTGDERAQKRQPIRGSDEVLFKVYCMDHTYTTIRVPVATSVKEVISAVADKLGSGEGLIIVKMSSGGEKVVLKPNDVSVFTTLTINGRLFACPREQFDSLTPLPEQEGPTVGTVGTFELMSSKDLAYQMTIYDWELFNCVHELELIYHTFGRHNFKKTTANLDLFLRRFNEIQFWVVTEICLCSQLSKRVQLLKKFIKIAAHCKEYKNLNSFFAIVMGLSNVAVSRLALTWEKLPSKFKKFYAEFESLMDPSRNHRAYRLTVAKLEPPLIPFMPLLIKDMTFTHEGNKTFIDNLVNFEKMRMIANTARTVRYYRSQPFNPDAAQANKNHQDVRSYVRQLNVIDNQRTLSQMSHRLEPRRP

[14] = target: Rap guanine nucleotide exchange factor 4 (Homo sapiens) (UniProt Q8WZA2); assay: Confirmatory qHTS for antagonist of cAMP-regulated guanine nucleotide exchange factor 4 (EPAC2) (AID 1645885); also: potency is read from the fitted curve at half-maximal effect; nearly all actives have a fitted effect of over 25% in size
[15] = target: Cytochrome P450 2C9 (Homo sapiens) (UniProt P11712); assay: qHTS Assay for Inhibitors and Substrates of Cytochrome P450 2C9 (AID 883); also: potency is read from the fitted curve at half-maximal effect; nearly all actives have a fitted effect of over 60% in size
Chain of Cytochrome P450 2C9 (Homo sapiens) (P11712 whole entry, looked up): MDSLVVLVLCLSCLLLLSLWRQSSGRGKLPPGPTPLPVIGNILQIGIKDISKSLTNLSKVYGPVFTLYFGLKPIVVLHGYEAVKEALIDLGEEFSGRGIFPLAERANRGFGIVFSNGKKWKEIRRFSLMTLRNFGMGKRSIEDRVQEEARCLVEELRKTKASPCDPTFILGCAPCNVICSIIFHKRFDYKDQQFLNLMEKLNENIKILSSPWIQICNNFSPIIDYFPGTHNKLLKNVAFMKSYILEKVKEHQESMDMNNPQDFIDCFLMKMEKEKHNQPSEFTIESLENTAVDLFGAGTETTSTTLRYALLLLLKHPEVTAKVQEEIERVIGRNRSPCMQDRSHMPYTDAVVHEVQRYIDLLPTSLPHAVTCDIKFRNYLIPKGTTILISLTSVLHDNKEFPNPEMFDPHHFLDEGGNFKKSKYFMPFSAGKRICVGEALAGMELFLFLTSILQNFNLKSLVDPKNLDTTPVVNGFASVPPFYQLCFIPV
Outline: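 10nM CYP2C9 + 100uM Luciferin-H (=KM), 25mM KPO4; cpd 10 min 37C; NADPH regen, 60 min 37C; stop/detect with P450 Glo-Buffer 20 min; luminescence. Norm. to 57uM sulphaphenazole as full inhibition.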

[16] = target: Cytochrome P450 2C9 (Homo sapiens) (UniProt P11712); assay: Cytochrome P450 family 2 subfamily C member 9 (CYP2C9) small molecule antagonists: luciferase biochemical (cell-free) qHTS assay (AID 1645842; active = well fitted curve in the direction sought with a large enough effect in the repeat runs; an effect the other way counts as inactive or inconclusive; also: nearly all actives have a fitted effect of over 55% in size)
Outline: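 Luminescence, after 20 min with luciferin detection reagent, reflected CYP2C9 turnover during a 1 h NADPH-driven reaction at 37C. Enzyme-substrate mix contained 0.4% bovine serum albumin and was preincubated with compound 10 min at room temperature.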

[17] = measured here: cell count channel max response
[18] = measured here: lipid channel max response

| SMILES | Potency [1] | Potency [2] | Potency [3] | Potency [4] | Potency [5] | Potency [6] | activity change, negative = inhibition [7] | max response [7, 17] [%] | max response [7, 18] [%] | Potency [8] | Potency [9] | Potency [10] | Potency [11] | outcome [12] | outcome [13] | Potency [14] | Potency [15] | Potency [16] |
| --- | --- | --- | --- | --- | --- | --- | --- | --- | --- | --- | --- | --- | --- | --- | --- | --- | --- | --- |
| NC(N)=Nc1ccc(Cl)cc1 | inactive | > 46 µM (inactive) | > 46 µM (inactive) | inactive | inactive | inactive | -3.61% (inactive) | -0.36 | -4.97 | inactive | inactive | inactive | – | – | – | – | – | – |
| CC[C@]1(c2ncc[nH]2)Cc2ccccc2O1 | inactive | > 46 µM (inactive) | > 46 µM (inactive) | inactive | inactive | – | – | – | – | inactive | inactive | inactive | inactive | inactive | inactive | 44.1 µM (active) | – | – |
| CN(CCc1ccc(Cl)c(Cl)c1)CCN1CCCC1 | – | > 46 µM (inactive) | > 46 µM (inactive) | inactive | – | – | -5.91% (inactive) | 22.4 | 15.8 | – | inactive | inactive | – | – | – | – | – | – |
| CN(CC[C@@H](Oc1ccc(-c2ccccc2)cc1)c1ccc(F)cc1)CC(=O)O | inactive | > 46 µM (inactive) | > 46 µM (inactive) | inactive | – | 6.31 µM (active) | – | – | – | – | inactive | inactive | – | – | – | – | 2.51 µM (active) | inactive |
